# Test results taken from PubChem BioAssay (Tox21).
# Where “and” joins values, the source holds several entries; their conditions need not be identical. Equal entries are not always repeated. Records with an inconclusive call do not appear. Calls of active or inactive are those of the source. Calls follow the shape of the dose curve; as a rule, active = well fitted activation curve with a large enough effect in the repeat runs; inconclusive = weak or mixed curves; inactive = no such curve, though single readings can be large or run the other way.
# Molecular target: Nuclear receptor subfamily 1 group I member 2 (Rattus norvegicus) (UniProt Q9R1A7)
# Experiment: Rat pregnane X receptor (rPXR) activation by small molecules, qHTS assay (AID 1346983); also: nearly all actives have a fitted effect of over 20% in size
# Details: rPXR luciferase reporter cells, One-Glo luminescence, 24 h; max activation: hits give high values
# Outline: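 Cell-based rPXR luciferase reporter assay, 2,000 cells per well, rested 5hr at 37 C before compound addition in DMSO, then 24 hr at 37 C. One-Glo reagent was added and luminescence read after 30 min at room temperature.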
# % is scaled to controls: 0 for no effect and ±100 for the full control effect.
# Sequence of Nuclear receptor subfamily 1 group I member 2 (Rattus norvegicus) (Q9R1A7 whole entry, looked up): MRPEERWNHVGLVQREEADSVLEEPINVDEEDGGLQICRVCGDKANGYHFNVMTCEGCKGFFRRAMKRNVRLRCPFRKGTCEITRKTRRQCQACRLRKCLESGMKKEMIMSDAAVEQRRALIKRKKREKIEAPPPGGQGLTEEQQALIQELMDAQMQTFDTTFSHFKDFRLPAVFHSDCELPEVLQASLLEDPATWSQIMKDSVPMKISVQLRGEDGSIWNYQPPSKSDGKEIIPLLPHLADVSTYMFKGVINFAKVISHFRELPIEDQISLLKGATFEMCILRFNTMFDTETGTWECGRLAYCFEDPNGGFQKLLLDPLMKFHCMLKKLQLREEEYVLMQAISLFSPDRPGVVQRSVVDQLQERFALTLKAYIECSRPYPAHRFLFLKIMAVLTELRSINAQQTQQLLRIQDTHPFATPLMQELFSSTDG
row,SMILES,max activation
1,CN1CCN(C2=Nc3cc(F)ccc3Cc3ccccc32)CC1,2.35% (inactive)
2,CCc1cc(Cl)c(OC)c(C(=O)NC[C@@H]2CCCN2CC)c1O,-0.901% (inactive)
3,OCc1ccccc1O,11.7% (inactive)
4,CCc1nnc(NS(=O)(=O)c2ccc(N)cc2)s1,-2.73% (inactive)
5,CN1CCN(c2c(F)cc3c(=O)c(C(=O)O)cn(CCF)c3c2F)CC1,-0.524% (inactive)
6,CCN(CCCc1ccccc1)CCCc1ccccc1,-0.276% (inactive)
7,COc1ccc(S(=O)(=O)Nc2nnc(CC(C)C)s2)cc1,-1.31% (inactive) and -1.74% (inactive)
8,Cc1cc(NS(=O)(=O)c2ccc(N)cc2)nc(C)n1,1.05% (inactive)

# Molecular target: Nuclear receptor subfamily 1 group I member 2 (Homo sapiens) (UniProt O75469)
# Experiment: CYP3A4 induction through human pregnane X receptor (PXR) by small molecules, qHTS assay (AID 1346984); also: nearly all actives have a fitted effect of over 40% in size; also: potency is read from the fitted curve at half-maximal effect
# Details: DPX-2 HepG2 PXR, CYP3A4-luciferin luminescence, 24 h; series mostly up to 46.1 µM; activation: at the top concentration
# Outline: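 HepG2-derived DPX-2 line carrying PXR plus a CYP3A4-promoter luciferase reporter; cells plated 5 hr, compound-exposed 24 hr at 37C. CYP3A4 activity probed with 3uM (final) Luciferin-IPA for 3hr, then luciferase read after One-Glo.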
SMILES,Potency,activation
CN1CCN(C2=Nc3cc(F)ccc3Cc3ccccc32)CC1,25.1 µM (active),
CCc1cc(Cl)c(OC)c(C(=O)NC[C@@H]2CCCN2CC)c1O,15.8 µM (active),
OCc1ccccc1O,,-3.29% (inactive)
CCc1nnc(NS(=O)(=O)c2ccc(N)cc2)s1,,-12.1% (inactive)
CN1CCN(c2c(F)cc3c(=O)c(C(=O)O)cn(CCF)c3c2F)CC1,,3.01% (inactive)
CCN(CCCc1ccccc1)CCCc1ccccc1,,-2.77% [at 20.6 µM] (inactive)
COc1ccc(S(=O)(=O)Nc2nnc(CC(C)C)s2)cc1,inactive,
Cc1cc(NS(=O)(=O)c2ccc(N)cc2)nc(C)n1,,-10.9% (inactive)
